Assay outcomes: PubChem BioAssay, National Center for Advancing Translational Sciences (NCATS)
DRV1 agonist = agonists of human resolvin D1 receptor DRV1 (GPR32) | activation, % at 76.9 µM | CHO-K1 GPR32 beta-arrestin PathHunter luminescence, 90 min; zero percent set by DMSO-only wells | 48,000 compounds, 2.5% hits | O75388;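 active = activation of at least 60% and not above a set upper limit, about 1 call in 100 departs from these limits; inconclusive = activation of 40% to 60%, or above that upper limit; inactive = activation under 40%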
Target sequence (O75388 whole entry, looked up): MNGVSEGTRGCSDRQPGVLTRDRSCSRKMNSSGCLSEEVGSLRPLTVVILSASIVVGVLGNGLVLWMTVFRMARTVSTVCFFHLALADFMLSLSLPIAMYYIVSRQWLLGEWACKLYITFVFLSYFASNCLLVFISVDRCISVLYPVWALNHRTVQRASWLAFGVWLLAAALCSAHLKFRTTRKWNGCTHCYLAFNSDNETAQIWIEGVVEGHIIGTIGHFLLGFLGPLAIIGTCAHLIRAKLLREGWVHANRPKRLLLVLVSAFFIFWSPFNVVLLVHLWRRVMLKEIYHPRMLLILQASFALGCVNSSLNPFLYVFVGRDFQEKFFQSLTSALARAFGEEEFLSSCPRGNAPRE
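PathHunter enzyme-fragment complementation, CHO-K1 GPR32 stable line; 2,500 cells/well, overnight attach; cpd 90 min 37 °C 5% CO2; detection reagent 1 h RT; chemiluminescence. DMSO = EC0.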
HTT prom inh = HTT promoter inhibition | Potency, µM (highest dose often 57.5 µM), usual class: inhibitors | HEK293 HTT promoter firefly luciferase reporter, 24 h | 48,000 compounds, 0.93% hits; note: nearly all actives have a fitted effect of over 50% in size
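HEK293 luciferase promoter-reporter cells (2,500/well) plated 24 h, then compounds added at up to 57.5 uM final for 24 h at 37 °C. Firefly luminescence by Dual-Glo, normalized to vehicle (0%) and zero RLU (-100%).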
HTT-AS promoter = activates huntingtin-antisense promoter activity. Potency, µM (top dose mostly 57.5 µM), usual class: activators. HEK293 HTT-AS promoter firefly luciferase reporter, 24 h; response scale: percent change from vehicle, -100% = no light. AID 1508624. 48,000 compounds, 0.24% hits; note: nearly all actives have a fitted effect of over 55% in size
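Quantitative HTS used concentration series of up to 57.5 uM final on HEK293 luciferase reporter cells, 24 h at 37 degrees C. Readout was Dual-Glo firefly luminescence.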
Each line names hits and unclear results; the compound was inactive in the other large screens; ! = not confirmed by another sample. Rows were chosen to be rich in hits. Some 3.7% of all compounds tested hit in one or more screens of this group. Unless noted, calls come from the whole dose curve; as a rule, active = well fitted curve in the direction sought with a large enough effect; inconclusive = small, poorly fitted or top-dose-only effect, or another doubt; inactive = no such curve, though single readings can be large; an effect the other way counts as inactive or inconclusive.

CCCSS/C(CCO)=C(\C)N(C=O)Cc1cnc(C)nc1N	none
Cc1nc(-c2ccc(F)cc2)sc1CCNC(=O)Cc1ccc(F)cc1	DRV1 agonist inconclusive, HTT prom inh inconclusive
CCCCN1CC(c2nc3ccccc3n2CCCCOc2ccccc2C)CC1=O (stereo unspecified)	DRV1 agonist inconclusive, HTT prom inh inconclusive
CC(C)Oc1ccc2c(=O)c(-c3ccccc3)coc2c1	HTT-AS promoter 0.863µM!
Cc1cc(C)cc(NS(=O)(=O)c2ccc3[nH]cc(C(=O)NCCc4ccccc4)c(=O)c3c2)c1	DRV1 agonist 79
CC(=O)O[C@]1(C(C)=O)CC[C@H]2[C@@H]3C=C(Cl)C4=CC(=O)[C@@H]5C[C@H]5[C@]4(C)[C@@H]3CC[C@@]21C	HTT prom inh inconclusive (no result: DRV1 agonist)
CC(C)CCNC(=O)c1c[nH]c2ccc(S(=O)(=O)Nc3cccc(C(F)(F)F)c3)cc2c1=O	HTT prom inh inconclusive
Cc1ccc(Cn2ccnc2SCC(=O)Nc2nc3ccccc3s2)cc1	HTT prom inh inconclusive
O=C(COc1ccccc1[N+](=O)[O-])Nc1cccc(-c2nc3ccccc3s2)c1	DRV1 agonist 83.7, HTT-AS promoter inconclusive
O=C(NCc1ccccc1)c1csc(Nc2ccncn2)n1	none (no result: DRV1 agonist)
COc1ccc(NC(=O)N2CCc3c(sc4c3CCCC4)C2c2ccc(F)cc2)cc1 (stereo unspecified)	HTT prom inh inconclusive
CCOC(=O)c1cnc2ccc(Cl)cc2c1Nc1ccc(N2CCOCC2)cc1	none
NS(=O)(=O)c1cc(C(=O)NN2C[C@H]3[C@H]4CCC(C4)[C@H]3C2)ccc1Cl	none
CCCCN1CC(c2nc3ccccc3n2CCCCOc2c(C)cccc2C)CC1=O (stereo unspecified)	DRV1 agonist 71.6, HTT prom inh inconclusive
Cc1ccc(NC(=O)Nc2cccc(C)n2)cc1	DRV1 agonist 64.5, HTT-AS promoter inconclusive
Cc1cc(Nc2nc(N[C@@H](C)c3ncc(F)cn3)ncc2Cl)n[nH]1	HTT prom inh inconclusive (no result: DRV1 agonist)
CCN1CCN(CCCNC(=O)CS(=O)(=O)Cc2nc(-c3ccccc3C)oc2C)CC1	none
N#Cc1c(C2CCNCC2)cc(-c2c(O)cccc2OCC2CC2)nc1N	none (no result: DRV1 agonist)
O=C(NCCc1ccccc1)c1ccc2nc(N3CCCCC3)sc2c1	HTT prom inh inconclusive
CCc1oc2ccccc2c1C(=O)c1cc(I)c(O)c(I)c1	none
Cc1ccc2nc(NC(=O)CSc3cc(C)[nH]c(=O)n3)sc2c1	none
O=C(Cn1c(=O)oc2cc(S(=O)(=O)N3CCCC3)ccc21)NCc1ccc(Cl)cc1	DRV1 agonist inconclusive
CC(=O)Nc1ccc(S(=O)(=O)NCc2cccn2Cc2cccc(C)c2)cc1	DRV1 agonist 87.9
CCOC(=O)c1ccc(NC(=O)C(C)N(c2ccc(OCC)cc2)S(C)(=O)=O)cc1 (stereo unspecified)	none
CC(C)(C)OC(=O)Nc1ccc(-c2cc(C(=O)NCCCCCCC(=O)NO)no2)cc1	none (no result: DRV1 agonist)
COCC(=O)NCC=Cc1ccc2ncnc(Nc3ccc(Oc4ccc(C)nc4)c(C)c3)c2c1	HTT prom inh inconclusive (no result: DRV1 agonist)
COc1cc(NC(=O)c2nc3ccccc3n(C)c2=O)cc(OC)c1OC	none
COc1ccc(NC(=O)c2noc3c2CSc2ccccc2-3)cc1Cl	none
C[C@@H](Oc1cc(-c2cnn(C3CCNCC3)c2)cnc1N)c1c(Cl)ccc(F)c1Cl	HTT prom inh inconclusive (no result: DRV1 agonist)
CCC(C)SSc1ncc[nH]1 (stereo unspecified)	none (no result: DRV1 agonist)
CCSc1nn(CC(=O)Nc2ccc(C(=O)OC)cc2)c(N)c1S(=O)(=O)c1ccc(C)cc1	HTT prom inh inconclusive
O=C(CSc1ncc(CO)n1Cc1ccccc1)Nc1nc2ccccc2s1	DRV1 agonist 60.3, HTT prom inh inconclusive
CCCCCOc1ccc(C2SC(=O)NC2=O)cc1OCC (stereo unspecified)	none
C[C@@]1(C(=O)Nc2ccc(F)nc2)CCCN1c1nc(Nc2cc(C3CC3)[nH]n2)c2cccn2n1	HTT prom inh inconclusive (no result: DRV1 agonist)
COC(=O)c1cc(Cl)ccc1NC(=O)CSc1ncc(S(=O)(=O)c2ccc(Br)cc2)c(=O)[nH]1	DRV1 agonist 100.2
Cc1ccc(-c2nc3n(n2)C(=O)CC(c2ccc(Cl)cc2)S3)cc1 (stereo unspecified)	none
COc1ccc(OC)c(S(=O)(=O)N2CCC(c3ccncc3)CC2)c1	HTT prom inh inconclusive
COC(=O)c1ccc(O)c2ncc(-c3ccc(C(=O)N4CCN(C)CC4)cc3)cc12	none (no result: DRV1 agonist, HTT-AS promoter)
COc1ccc(Cn2c(C(=O)O)c(CNCc3cccs3)c3ccc(C)cc32)cc1	DRV1 agonist inconclusive
COc1cccc(CNC(=O)Cn2c(=O)oc3cc(S(=O)(=O)N4CCC(C)CC4)ccc32)c1	HTT prom inh inconclusive
Oc1c(C(c2ccc(Cl)cc2Cl)N2CCOCC2)sc2nc(-c3ccco3)nn12 (stereo unspecified)	DRV1 agonist 89.9
COc1cc(N)c(Cl)cc1C(=O)NC1CCN(CCCOc2ccc(F)cc2)CC1OC (stereo unspecified)	DRV1 agonist 63.8
Cc1ccc(-c2nc3ccccc3[nH]2)cc1NC(=O)COc1ccccc1[N+](=O)[O-]	DRV1 agonist 79.1, HTT prom inh inconclusive
CC1CCN(c2nc3ccc(C(=O)NCc4ccccc4Cl)cc3s2)CC1	HTT prom inh 0.282µM
CCOC(=O)c1ccc(NC(=O)Cn2nc(SC)c(S(=O)(=O)c3ccc(Cl)cc3)c2N)cc1	DRV1 agonist 69.5, HTT prom inh inconclusive
O=c1cc2nc(-c3cccs3)nc(SCCOc3ccc(Cl)cc3)n2[nH]1	none
O=C1CC(c2ccccc2)Cc2[nH]c(=O)c(C(=O)Nc3ccc(OC(F)(F)F)cc3)cc21 (stereo unspecified)	none
CN(C)c1ccc(Nc2nc3ccccc3n3nnnc23)cc1	none
CCC[C@H]1C[C@H](C(=O)N[C@@H]([C@@H]2O[C@@H](SC)[C@@H](O)[C@@H](O)[C@@H]2O)[C@H](C)Cl)N(C)C1	none (no result: DRV1 agonist)
Cc1ccc(NC(=O)CSc2n[nH]c(-c3ccc(F)cc3)n2)cc1F	DRV1 agonist 66.8
CCOc1ccc(CCNC(=O)c2ccc3nc(N4CCC(C)CC4)sc3c2)cc1OCC	HTT prom inh inconclusive
CC1=C(C(=O)Nc2ccc(Cl)cc2)C(c2ccccc2C)n2ncc(C(=O)Nc3ccc(C)cc3)c2N1 (stereo unspecified)	HTT prom inh inconclusive
CCCCC(=O)OCC(=O)[C@H]1[C@H](C)C[C@H]2[C@@H]3C[C@H](F)C4=CC(=O)C=C[C@]4(C)[C@@]3(F)[C@@H](O)C[C@@]21C	none
CC(C)(C)c1ccc(OCCSc2nc(-c3cccs3)nc3cc(=O)[nH]n23)cc1	DRV1 agonist 67.9 (no result: HTT prom inh, HTT-AS promoter)
COc1ccc(C(=O)NCCc2sc(-c3cccc(F)c3)nc2C)cc1	DRV1 agonist 67.2
COc1ccc(CCNc2oc(COc3ccc(Cl)cc3)nc2C#N)cc1OC	HTT prom inh inconclusive
Cc1oc(-c2ccccc2)nc1CNS(=O)(=O)c1ccc(Cl)cc1	DRV1 agonist 115.4
COc1cccc(CNC(=O)Cn2c(=O)oc3cc(S(=O)(=O)N4CCCCCC4)ccc32)c1	DRV1 agonist 76, HTT prom inh inconclusive
CCc1ccc(NS(=O)(=O)c2ccc3[nH]cc(C(=O)NCCc4ccccc4)c(=O)c3c2)cc1	none
Cc1cc2[nH]c(=O)c(=O)[nH]c2cc1S(=O)(=O)N1CCN(c2ccccc2)CC1	DRV1 agonist 95.0
